# Shown are actives, neighbours in structure and some others; about 9% of the full set was active somewhere.
# ALDH1A1 block = blocks purified human ALDH1A1 activity | P00352 | Purified ALDH1A1, NADH fluorescence, propionaldehyde substrate | Potency, µM (top dose mostly 75.3 µM), for the others: at the highest dose activity, negative = inhibition, usual class: inhibitors | 7.3% of 220,000 active | AID 1030; active means well fitted inhibition curve with a large enough effect, not every such curve was filed as active; inconclusive means small, poorly fitted or top-dose-only effect, or another doubt; inactive means no such curve, though single readings can be large or run the other way;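 further: plate controls were no enzyme wells and a reference inhibitor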
# Target sequence (P00352 whole entry, looked up): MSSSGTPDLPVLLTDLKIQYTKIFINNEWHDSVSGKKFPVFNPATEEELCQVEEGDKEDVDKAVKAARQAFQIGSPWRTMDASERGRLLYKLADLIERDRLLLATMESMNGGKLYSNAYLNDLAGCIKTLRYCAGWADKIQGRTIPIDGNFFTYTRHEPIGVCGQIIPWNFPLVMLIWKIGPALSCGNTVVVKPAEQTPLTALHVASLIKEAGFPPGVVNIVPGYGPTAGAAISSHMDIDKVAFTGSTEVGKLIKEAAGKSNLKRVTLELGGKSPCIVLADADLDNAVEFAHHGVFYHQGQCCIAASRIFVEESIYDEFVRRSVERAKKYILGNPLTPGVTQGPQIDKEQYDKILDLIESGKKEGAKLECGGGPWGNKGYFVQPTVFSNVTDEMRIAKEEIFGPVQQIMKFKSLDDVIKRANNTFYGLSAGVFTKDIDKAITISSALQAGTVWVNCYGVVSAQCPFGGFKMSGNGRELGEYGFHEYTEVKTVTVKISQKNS
# HTT aggregate = inhibitors of mutant huntingtin aggregate formation in PC12 cells; 1.1% of 220,000 active; Potency, µM (doses to about 46.1 µM), inactives show at the highest dose activity change, negative = inhibition, hits mostly inhibitors; PC12 HttQ103-GFP aggregates, Acumen cytometry, 40 h; further: on the % scale 0 is the no-effect control and ±100 the full control effect; nearly all actives have a fitted effect of over 60% in size
#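 Compounds (qHTS titration) were added to PC12 cells expressing an ecdysone-driven HTT exon 1 Q103–GFP fusion after induction with 100 nM tebufenozide. Aggregate formation was measured as GFP objects in cell lysates.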
# HTT cytoprotect = Huntington cell model cytoprotection by ATP luminescence. PC12 HTT-Q103 induced, cytoprotection, ATP luminescence, 40 h. Potency, µM (doses to about 56.4 µM), inactives show cytoprotection (ATP increase), actives largely listed as activators. 0.14% of 230,000 active. AID 1471; further: % of control where 0% means no effect; nearly all actives have a fitted effect of over 45% in size
#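 Huntington model: PC12 line, ecdysone-inducible HTTQ103 exon1–GFP, tebufenozide 100 nM. Test articles in a dose series. Endpoint luminescence from cellular ATP.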
# Lamin A splicing = LMNA splicing modulation | HeLa LMNA splicing GFP/RFP minigene ratio, 48 h | 0.01% of 200,000 active | Potency, µM (titrated, usually from 46.1 µM), for inactives: at the top dose ratio change, negative = inhibition, hits mostly inhibitors; active means well fitted inhibition curve with a large enough effect in the signal ratio, with a control signal flat, not every such curve was filed as active; inconclusive means small, poorly fitted or top-dose-only effect, or effect the other way, or a change in a side signal; the % refers to the signal ratio; further: on the % scale 0 is the no-effect control and ±100 the full control effect
#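 S3 HeLa stable clones carrying a lamin A-EGFP splicing minigene plus DsRed2 were seeded at 600 cells/well in Opti-MEM with 2% FBS, pin-dosed and incubated 48 h at 37°C. Acumen cytometry (488 nm) gave the GFP/RFP total-intensity ratio.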
# HPGD block = inhibitors of human 15-hydroxyprostaglandin dehydrogenase (HPGD) | P15428 | purified HPGD, NADH fluorescence kinetic, PGE2 substrate | Potency, µM, for the others: at the top dose activity change, negative = inhibition, most hits filed as inhibitors | 4.3% of 150,000 active; active means well fitted inhibition curve with a large enough effect, not every such curve was filed as active; inconclusive means small, poorly fitted or top-dose-only effect, or another doubt; inactive means no such curve, though single readings can be large or run the other way; further: on the % scale 0 is the no-effect control and ±100 the full control effect
# Target sequence (P15428 whole entry, looked up): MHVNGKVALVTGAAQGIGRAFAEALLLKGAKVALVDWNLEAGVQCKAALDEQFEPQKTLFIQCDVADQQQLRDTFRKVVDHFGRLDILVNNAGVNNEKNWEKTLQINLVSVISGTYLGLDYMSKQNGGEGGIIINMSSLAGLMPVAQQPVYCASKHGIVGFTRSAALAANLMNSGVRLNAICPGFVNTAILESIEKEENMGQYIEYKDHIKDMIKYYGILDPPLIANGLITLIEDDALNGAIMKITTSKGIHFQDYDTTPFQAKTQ
#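 20 nM HPGD preincubated 15 min at room temperature with compound in 50 mM Tris-HCl pH 8, 0.01% Tween 20. Started with 1 mM NAD+ and 30 uM prostaglandin E2; NADH fluorescence (360/450 nm) read 5 times over 30-s intervals, last minus first.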
# KinaseGlo FLuc = blocks Kinase-Glo luciferase, a counter-screen artifact | Q27757 | Kinase-Glo luciferase, ATP luminescence, 8 min | Potency, µM (top dose mostly 38.3 µM), inactives show at the top dose activity change, negative = inhibition, actives largely listed as inhibitors | 0.28% of 200,000 active | AID 1379; further: on the % scale 0 is the no-effect control and ±100 the full control effect; nearly all actives have a fitted effect of over 60% in size
#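 Substrate mix (final 50 mM imidazole pH 7.2, 50 mM KCl, 7 mM MgCl2, 10 uM ATP, 0.01% Tween 20, 0.05% BSA) plus pin-tool compound, then Kinase-Glo detection mix; 8 min ambient, luminescence read.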
# * = called active by the depositor; ? = inconclusive; . = no result shown; [ ] = dose if it differs, or a comment. Unless noted, the call rests on the fitted dose curve; in most records, active means well fitted curve in the direction sought with a large enough effect; inconclusive means small, poorly fitted or top-dose-only effect, or another doubt; inactive means no such curve, though single readings can be large; an effect the other way counts as inactive or inconclusive. Potency means the concentration at half of the fitted maximal effect.
SMILES,ALDH1A1 block,HTT aggregate,HTT cytoprotect,Lamin A splicing,HPGD block,KinaseGlo FLuc
Oc1cc2c(cc1O)[C@@H](c1ccccc1)CNCC2,3%,-16%,.,11%,20µM*,0%
O=[N+]([O-])c1cccc(Cl)c1NCCNS(=O)(=O)c1ccccc1,11µM*,17%,-26%,-3%,-24%,5%
Cc1ccc(C(=O)Nc2ccc(Cc3ccncc3)cc2)cc1[N+](=O)[O-],5%,13µM*,-49%,3%,1%,-2%
COc1ccc(-n2c(Cc3ccccc3)nnc2SCC(=O)N2CCCc3ccccc32)cc1,11µM*,-7%,2%[10 µM],1%,-17%,1%
CCOc1cc(S(=O)(=O)N2CCN(CC)CC2)ccc1Cl,-2%,-15%,2%,2%,-8%,-1%
COC(=O)c1ccc2c(=O)n(-c3ccccc3)c(=S)[nH]c2c1,?,1%,-37%,?,.,-2%
C/C(=N\NC(=O)c1ccccc1Br)c1ccc(N2CCOCC2)cc1,-7%,15%,19%[10 µM],.,.,0%
CC(C)(C)c1ccc(Cn2nnc3c(=O)[nH]c(C4CCN(C(=O)Cc5cccs5)CC4)nc32)cc1,9%,13µM*,-25%,?,-19%,1%
Cn1cnnc1SCC(=O)Nc1sc2c(c1C(N)=O)CCC2,?,-20%,-12%,-1%,18µM*,-5%
N#CC1=C(N)OC2=C(C(=O)CC(c3ccccc3)C2)C1c1ccoc1 (configuration not stated),?,?,.,3%,-21%,0%
CCOC(=O)C1CCN(S(=O)(=O)c2ccc(-c3ccccn3)s2)CC1,?,3%[9.22 µM],-16%[10 µM],.,.,.
COc1cccc(CC(NC(C)=O)C(=O)NC2CCN(c3nnnn3-c3ccccc3)CC2)c1OC (configuration not stated),?,30%,-66%,-6%[46 µM],.,6%
COc1cccc(NC(=O)CSc2nnc(-c3cc(C)n(-c4ccccc4)c3C)o2)c1,-6%,?,-62%,-4%,-14%,-2%
CCCC[C@@H]1C[C@H]1C(NC(=O)c1ccco1)c1ccccc1 (some centres not stated),25µM*,.,-44%,.,-13%,-3%
CCSC1=C(C#N)C(c2ccc(OC)c(OC)c2)CC(=O)N1 (configuration not stated),-7%,-2%,9%,-4%,2%,-2%
O=C(c1ccc(NC(=S)NCc2ccc(Cl)cc2)cc1)N1CCCCC1,?,-13%,.,.,.,0%
CCOC(=O)C1=C(c2ccccc2)NC(=S)NC1c1cc([N+](=O)[O-])ccc1OC (configuration not stated),4µM*,12%,11%,1%,-7%,2%
O=C(CSc1nnc(-c2cccnc2)s1)Nc1cccc(C(=O)O)c1,-5%,-13%,-7%[10 µM],-9%,-25%,2%
Cc1nc(N[C@@H](Cc2ccccc2)C(=O)O)c2oc3ccccc3c2n1,18µM*,5%,-25%,1%[0.0737 µM],-15%,3%
CCc1ccc(CNc2ccc(N3CCN(C(C)=O)CC3)cc2)cc1,22µM*,?,-12%[0.074 µM],-25%,-13%,-1%
CN(C)S(=O)(=O)c1cccc(-n2sc3ccccc3c2=O)c1,0.22µM*,31%,6%[10 µM],7%[46 µM],.,-7%
CCn1c(=O)c2ccccc2n2c(SCC(=O)N3CCCc4ccccc43)nnc12,?,-6%,-29%,0%,-7%,-1%
O=C(NNC(=O)c1ccccc1[N+](=O)[O-])c1cnccn1,14%,5%,22%,5%,-12%,-2%
O=C(CCN1C(=O)C2C3C=CC(C3)C2C1=O)N1CCN(c2ccc([N+](=O)[O-])cc2)CC1 (configuration not stated),6.3µM*,-29%,-7%,.,.,2%
COc1cccc2c(=O)cc(C)n(CC(=O)Nc3ccc(Br)cc3)c12,?,22%[9.22 µM],25%[10 µM],.,.,.
SMILES,ALDH1A1 block,HTT aggregate,HTT cytoprotect,Lamin A splicing,HPGD block,KinaseGlo FLuc
CC(C)(C)C1CCC2(CC1)C(C#N)=C(SCC(=O)NC1CCCCC1)NC(=O)C2C#N (configuration not stated),?,11µM*,-37%[0.074 µM],?,-14%,-7%
Cc1ccc2nc(C)c(C(=O)NN=C3CCN(C)CC3)n2c1,7.9µM*,?,-116%,14%[46 µM],.,1%
COc1ccc(C2CC(=O)N3CN(c4ccc(C)c(Cl)c4)CSC3=C2C#N)cc1OC (configuration not stated),7.9µM*,20%,-17%,-16%,?,-1%
CCOC(=O)c1c(N)sc(C(=O)OC)c1C,?,2%[9.22 µM],7%[10 µM],.,.,6%
Cc1nc(-c2cccc(NS(=O)(=O)c3ccccc3)c2)cs1,14µM*,?,15%,-1%,14µM*,-7%
CCCCNC(=O)CSc1nc2ccccc2n1S(=O)(=O)c1ccc(Cl)cc1,14%,-2%,-7%[10 µM],-4%,2µM*,4%
Cn1c(SCC(=O)N/N=C/C=C/c2ccco2)nc2ccccc21,14µM*,?,.,6%,-25%,2%
O=C(NNC(=O)c1ccccc1Cl)c1cccs1,0%,-37%,7%[10 µM],-12%,-8%,-3%
O=C(NNC(=O)c1cnccc1C(F)(F)F)c1cccc(Cl)c1,4%,5%[9.22 µM],-1%[10 µM],.,.,.
Fc1ccc(-n2c(Cc3ccccc3)nnc2SCc2nc(-c3cccs3)no2)cc1,14µM*,-19%,13%[10 µM],-11%,-18%,-2%
Cc1nn(C(=O)c2ccco2)c(C)c1Br,?,-1%[9.22 µM],6%,-3%,-6%,1%
CCCCC/C=C\C/C=C\C/C=C\C=C\C(=O)CCCC(=O)O,4%,.,14%,.,-5%,2%
COc1cccc(NC(=O)CNC(=O)c2ccccc2)c1,1%,-7%,5%[10 µM],8%,1%,4%
CCOC(=O)c1ccc(NC(=O)CSC2=NC(=O)C(CC)C(=O)N2)cc1 (configuration not stated),-4%,0%,21%[1.9 µM],-3%,-14%,-3%
CC(C)c1ccccc1NC(=S)N(C)C,6%,-7%[9.22 µM],12%[10 µM],.,.,.
C=CC(=O)NCc1ccc(-c2csnn2)cc1,3%,-16%[9.22 µM],-17%[10 µM],.,.,.
COc1ccc(CC(=O)N2CCN(C(=O)c3ccco3)CC2)cc1,20µM*,-7%,-7%,-1%,?,-2%
O=C(NNc1ncc(C(F)(F)F)cc1Cl)c1c(Cl)cccc1Cl,3%,-19%,-71%,?,-4%,3%
COc1ccccc1CN(Cc1cc2cc(C)ccc2[nH]c1=O)Cc1nnnn1Cc1ccco1,?,8%,-28%,8%,?,0%
CCOC(=O)c1nnn(-c2nonc2N)c1CN1CCCCCC1,2.2µM*,0%[9.22 µM],23%,-1%,-6%,1%
O=C(CSc1nnc(-c2ccco2)n1Cc1ccco1)NCc1ccccc1,-10%,24%,7%,-1%,-21%,22%
Cc1nc2scc(-c3ccco3)c2c(=O)n1/N=C/N(C)C,-9%,-7%,1%[0.074 µM],-7%,-3%,3%
C/C(=C\C(=S)Nc1ccccc1)Nc1ccccc1,5%,25%,43%[10 µM],5%,16µM*,-2%

# Bioassay records: PubChem, National Center for Advancing Translational Sciences (NCATS)
